# From PubChem BioAssay AID651629 (Sanford-Burnham Center for Chemical Genomics, 2012)
# This is one part of the list. Activity calls are given as the source filed them.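 Rule for the calls: active = mean inhibition across replicates of 40% or more; inactive = mean inhibition below 40%.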
# Experiment: triacylglycerol accumulation inhibitors, retest, confirmation, cell-based, single concentration, Nile Red fluorescence, H9c2 (AID 651629);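 note: plate controls were DMSO only wells for no effect and Triacsin C treated wells for full effect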
# Conditions: H9c2 lipid accumulation, at 12.5 µM, stronger effect = higher value, cells loaded with 200 µM oleic acid
row,SMILES,inhibition
1,COc1ccc(CC(=O)Nc2ccc(-c3nnc(-c4ccc(C)cc4)o3)cc2)cc1,57.6% (active)
2,COC(=O)Nc1nc2ccc(Sc3ccccc3)cc2[nH]1,66.1% (active)
3,C/C(=N\Nc1ccc(Cl)nn1)c1ccccc1O,66.4% (active)
4,O=C(CSc1nc2ccc(Nc3nc(N4CCOCC4)nc(N4CCOCC4)n3)cc2s1)NCc1ccco1,65.5% (active)
5,COc1ccccc1C1C2=C(COC2=O)Nc2cc3c(cc21)OCO3 (stereo unspecified),61.4% (active)
6,O=C(Nc1cc2c3c(c1)C1CCCC1CN3CC1CCCC21)c1ccc([N+](=O)[O-])cc1 (stereo unspecified),56.6% (active)
7,CC1(c2ccccc2)CC(C)(C)N(C(=O)c2cc([N+](=O)[O-])cc([N+](=O)[O-])c2)c2ccccc21 (stereo unspecified),62.2% (active)
8,CC1(C(=O)NCc2ccco2)Cc2c(-c3ccc4c(c3)OCO4)ccnc2O1 (stereo unspecified),61.9% (active)
9,COC(C[C@H](O)CC(=O)COCc1ccccc1)OC,-3.23% (inactive)
10,Cc1onc(NC(=O)c2ccc([N+](=O)[O-])o2)c1Br,46% (active)
11,CCOC(=O)N1CCN(C(=O)c2ccccc2N(Cc2ccccc2)S(=O)(=O)c2ccc(OC)cc2)CC1,64.1% (active)
12,Cc1cc(NC(=O)CSc2nc(C(C)C)nc3sc4c(c23)CCC(C)C4)no1 (stereo unspecified),51.7% (active)
13,COc1ccccc1NC1=NC(c2ccc(Cl)cc2)N=C(N)N1 (stereo unspecified),74.9% (active)
14,Cc1cc(N/N=C\c2ccc(Br)cc2)nc(-n2nc(C)cc2C)n1,58.6% (active)
15,COc1ccc(Nc2cc(=O)oc3ccccc23)cc1,50.6% (active)
16,COc1ccc2sc(-c3ccc(S(C)(=O)=O)cc3)c(C#Cc3cncn3C)c2c1,74.2% (active)
17,CC(=O)c1ccc(Oc2cc(C)nc(-n3nc(C)cc3C)n2)cc1,63.2% (active)
18,CCCOC(=O)c1[nH]c2c(c1C)C(=O)CC(c1cccs1)C2 (stereo unspecified),35.2% (inactive)
19,Cc1ccc(/C=N/NC(=S)Nc2cccc(S(=O)(=O)N(C)C)c2)o1,20.8% (inactive)
20,Cc1ccccc1NC(=O)CSc1nc2ccc(Nc3nc(N4CCOCC4)nc(N4CCOCC4)n3)cc2s1,77.3% (active)
21,Cc1ccc(Sc2cc(N3CCOCC3)nc(-c3ccccc3)n2)cc1,62.5% (active)
22,COc1ccc(S(=O)(=O)N2CCc3ccccc32)cc1C(=O)Nc1cc(S(C)(=O)=O)ccc1Cl,16.4% (inactive)
23,O=C(Nc1ccccc1)Oc1cccc2cccnc12,-3.58% (inactive)
24,Cc1ccccc1OCC(=O)Nc1ccc(N2CCN(C(=O)C(C)C)CC2)c(Cl)c1,7.1% (inactive)
25,COc1cc(NC(=O)c2cncc(-c3ccc(C#N)cc3)c2)cc(C(=O)Nc2cccc(C(F)(F)F)c2)c1,39.1% (inactive)
26,COc1ccc(-c2cc(NC=O)c3ncc(-c4cc(OC)c(OC)c(OC)c4)n3c2)c(OC)c1,79.3% (active)
